Inconclusive results are not listed. Values without a mark were called inactive. The source made the active and inactive calls. Calls follow the shape of the dose curve; as a rule, active = well fitted inhibition curve with a large enough effect; inconclusive = small, poorly fitted or top-dose-only effect, or effect the other way; inactive = flat fitted curve, though single readings scatter.
Experiment: qHTS for Inhibitors of Plasmodium falciparum (GB4) proliferation (AID 504315); also: nearly all actives have a fitted effect of over 50% in size;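 as to activity change, negative = inhibition: 0% = DMSO vehicle and -100% = 0.29 µM artemisinin control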
Settings: P. falciparum GB4 in erythrocytes, SYBR Green DNA, 72 h; series mostly up to 6.7 µM; activity change, negative = inhibition: at the top concentration
Text: Plasmodium falciparum is a virulent malarial parasite that kills 1-2 million people worldwide each year. Malaria not only inflicts tremendous suffering and morbidity on the human population, but has dramatically influenced the course of civilization with profound sociological and economic implications (Shah, S. 2010). Transmitted by mosquitoes, the sporozoite form of the parasite enters the blood stream to infect hepatocytes, where they become merozoites that infect red blood cells (erythrocytes). Within erythrocytes, merozoites begin a […] cycle of growth and division, after which the parasite is released to infect new red blood cells. Gametocytes, which form within erythrocytes as well, circulate in the bloodstream and are ingested by the mosquito, thereby completing the life cycle (see CDC website). To profile malarial lines for differential chemical responses and to identify inhibitors of malarial growth, an assay that measures P. falciparum growth and replication within erythrocytes was employed. This assay uses a DNA binding fluorescent dye (SYBR Green) to detect parasite DNA following cell lysis. Because mature erythrocytes lack DNA, only Plasmodium-derived DNA is detected. The P. falciparum line cp250, derived from a malarial isolate from Cambodia, (Mu, J., et al. 2010) was added to the panel of lines, Dd2, HB3, 7G8 and GB4 in this study. Laboratory of Assay Development and Screening Technology [ADST] and NIH Chemical Genomics Center [NCGC] Boston University, Chemistry Department, Center for Chemical Methodology and Library Development [CMLD-BU] NIH National Institute of Allergy and Infectious Diseases [NIAID]
ADST Assay Protocol Summary: The 1536-well SYBR Green viability assay was based on the method of Bennett et al (2004) and described previously in 1536-well format (Yuan J., et al. 2009). For screening 3 ul culture medium was dispensed into 1536 well black clear bottom plates (Aurora Biotechnologies) using a Multidrop Combi (Thermo Fisher Scientific Inc.), 23 nL compounds in DMSO were added by a pin transfer (Cleveland, P.H. and Koutz, P.J, 2005) using a pin tool-based delivery system (Kalypsys), and 5 ul of erythrocytes infected with P. falciparum one of five lines (cp250, Dd2, HB3, 7G8 or GB4, 0.3% parasitemia, 2.5% hematocrit final concentration) were added. The plates were incubated at 37C in a humidified incubator in 5% CO2 for 72 h, and 2 ul lysis buffer (20 mM Tris HCl, 10 mM EDTA, 0.16% saponin, 1.6% triton X, 10X SYBR Green I (supplied as 10,000X final concentration by Invitrogen) was added to each well. The plates were mixed for 25 sec with gentle shaking and incubated overnight at room temperature in the dark. The following morning, fluorescence intensity at 485(14) nm excitation and 535(25) nm emission wavelengths was measured on an EnVision (Perkin Elmer) plate reader. Plate reads were normalized relative to the control inhibitor (0.29 uM artemisinin) and vehicle (DMSO) wells present on each plate and then corrected by an algorithm using vehicle-only control plates at the beginning and end of the compound plate stack. References Shah, S. (2010). The Fever: how malaria has ruled humankind for 500,000 years. New York, Sarah Crichton Books. CDC web site, http://www.cdc.gov/malaria/about/biology/index.html Mu, J., Myers, R.A., Jiang, H., Liu, S., Ricklefs, S., Waisberg, M., Chotivanich, K., Wilairatana, P., Krudsood, S., White, N.J., et Plasmodium falciparum genome-wide scans for positive selection, recombination hot spots and resistance to antimalarial drugs Nature Genetics 2010, 42, pp 268-271 Bennett TN, Paguio, M., Gligorijevic, B., Seudieu, C., Kosar, A. D., Davidson, E., and Roepe, P. D. Novel, rapid, and inexpensive cell-based quantification of antimalarial drug efficacy Antimicrobial Agents Chemother. 2004, 48(5): pp 1807-10 Yuan J, Johnson RL, Huang RL, Wichterman J, Jiang HY, Hayton K, Fidock DA, Wellems TE, Inglese J, Austin CP, Su XZ. […]
For CC(CCC(=O)OC[C@H]1O[C@H](C#Cc2ccccc2)C=C[C@H]1Oc1ccc(C)cc1)=NOC[C@@H](O)COCc1ccco1, the “activity change, negative = inhibition” value was -3.92%.
For COC(=O)[C@H](Cc1ccccc1)NC(=O)O[C@H]1C(=O)c2ccc(OC)cc2O[C@@H]1c1ccc2c(c1)OCO2, the “activity change, negative = inhibition” value was 1.94%.
For C[C@H]1CCCC(=O)N[C@@H](c2ccccc2)[C@@H](C)CCCC(=O)N[C@@H]1c1ccccc1, the “activity change, negative = inhibition” value was -13%.
In the case of O[C@H](CC#CCOc1ccccc1)COCc1ccccc1, the “activity change, negative = inhibition” value is reported as -7.81%.
With C[C@@H](c1ccccc1)N1C(=O)[C@@H]2[C@H]3[C@H](O)[C@H](O)CC(=NOC[C@@H](O)COCc4ccco4)[C@H]3CC[C@H]2C1=O the “activity change, negative = inhibition” value was -6.57%.
For CCN1C(=S)NC(c2ccccc2)C(C(=O)OC)=C1C (stereo not given), the “activity change, negative = inhibition” value was 10.8%.
With C=CC1=C2C=C(C3CC3)N(CCN3CCOCC3)C=C2C(=O)C(C)(OC(=O)c2ccco2)C1=O (stereo not given) the Potency was “inactive”.
In the case of COCCN1C(=S)NC(c2cccc(F)c2)C(C(=O)OC)=C1C (stereo not given), the “activity change, negative = inhibition” value is reported as -10.4%.
In the case of C=CCC1(O)C=CCC2C3C4C(OC(C)(C)C)C2C1C34 (stereo not given), the “activity change, negative = inhibition” value is reported as 7.98%.
In the case of COc1ccc(NC2=CC(c3ccccc3)N(c3ccc(OC)cc3)C2=O)cc1 (stereo not given), the “activity change, negative = inhibition” value is reported as 12.9%.
With COc1ccc2c(c1)O[C@@H](c1cccc(C(F)(F)F)c1)[C@H](OC(=O)NC1CCCC1)C2=O the “activity change, negative = inhibition” value was 3.88%.
In the case of COc1cc(CCN2C(=O)NC(c3ccccc3)C(C(C)=O)=C2C)cc(OC)c1OC (stereo not given), the “activity change, negative = inhibition” value is reported as -7.68%.
In the case of CCCCCCCC#Cc1ccccc1C=NS(=O)c1ccc(C)cc1 (stereo not given), the “activity change, negative = inhibition” value is reported as 4.81%.
In the case of COc1cccc2c1C1(CCCCC1)CC2NC(=O)C(F)(F)F (stereo not given), the “activity change, negative = inhibition” value is reported as 2.05%.
In the case of COC(=O)C1=C(C(=O)OC)[C@@H]2N(Cc3ccccc3)c3ccccc3[C@@]23C[C@@H](C(=O)OC)N(C(=O)NCc2ccccc2)C3=C1, the “activity change, negative = inhibition” value is reported as -6.75%.
With O=C(NC(CC1=CCCCC1)c1ccc2ccccc2c1)C(F)(F)F (stereo not given) the “activity change, negative = inhibition” value was 2.07%.
In the case of CCOC(=O)CN1C(=O)NC(c2cccc(F)c2)C(C(C)=O)=C1C (stereo not given), the “activity change, negative = inhibition” value is reported as 12%.
With C=CCOC(=O)N[C@H](C(C(=O)OC)=C(C)NCc1ccccc1)c1cccc(C(F)(F)F)c1 the Potency was “inactive”.
For COC(=O)CC=C1c2ccccc2OC[C@@H](OC)[C@H]1C, the “activity change, negative = inhibition” value was 7.02%.
In the case of CCCCC1=CC2=C(c3ccco3)C(=O)C(C)(OC(=O)c3ccc(OC)cc3)C(=O)C2=CN1CCc1ccccn1 (stereo not given), the Potency is reported as “inactive”.
For CC(CCN1CCCCc2nc(C)c(C)cc21)=NO[C@@H](C)CN1CCCCc2nc(C)c(C)cc21, the “activity change, negative = inhibition” value was 9.27%.
In the case of COc1cc2c(c(OC)c1OC)C1(c3ccccc3)CCCCCC1[C@@H]2NC(=O)C(F)(F)F (stereo not given in full), the “activity change, negative = inhibition” value is reported as -0.629%.
With CCN1C(=NCc2ccco2)N[C@@H](c2ccccc2)[C@H](C(=O)OC)[C@H]1C the “activity change, negative = inhibition” value was 4.84%.
With COc1ccc(O[C@H]2C=C[C@@H](c3ccccc3)O[C@H]2COC(=O)CCC(C)=NOC[C@@H](O)COCc2ccco2)cc1 the “activity change, negative = inhibition” value was -10.4%.
For C=CCN=C1NC(CCc2ccccc2)C(C(=O)OC)=C(C)N1CC (stereo not given), the “activity change, negative = inhibition” value was -16.4%.
For O=C1OCCC=C1C(O)CCc1ccccc1 (stereo not given), the “activity change, negative = inhibition” value was 6.84%.
For CC1(OC(=O)c2cccs2)C(=O)C=C2C=C(c3ccsc3)OC=C2C1=O (stereo not given), the “activity change, negative = inhibition” value was 2.22%.
In the case of C[C@H]1C=CCC(=O)NCc2cccc(c2)CNC(=O)N[C@@H]1c1ccccc1, the “activity change, negative = inhibition” value is reported as -7.76%.
With COC(=O)C1=C(C(=O)OC)[C@@H]2N(C)c3ccccc3[C@@]23C[C@@H](C(=O)OC)N(C(=O)NC(C)(C)C)C3=N1 the “activity change, negative = inhibition” value was 6.85%.
With CCOC(=O)CCN1C(=O)[C@@H]2[C@H]3[C@H](O)[C@H](O)CC(=NNC(=O)OCc4ccc(OC)cc4)[C@@H]3CC[C@H]2C1=O the “activity change, negative = inhibition” value was 4.42%.
For COC(=O)N[C@H](C(C(=O)OC)=C(C)NCc1ccccc1)c1ccco1, the “activity change, negative = inhibition” value was 14.3%.
With C[C@@H]1CC[C@H]2C(=O)N(Cc3ccccc3)C[C@H](O)CN2[C@@H]1c1ccc(Br)cc1 the Potency was 1690 nM (active).
In the case of CC[C@H](C)[C@@H](NC(=O)O[C@@H]1C(=O)c2ccc(OC)cc2O[C@H]1c1ccc2c(c1)OCO2)C(=O)OC, the “activity change, negative = inhibition” value is reported as 4.84%.
With COCCN1C(=O)N[C@@H](CCc2ccccc2)[C@H](C(=O)OC)[C@H]1C the Potency was “inactive”.
For COC(=O)C1=C(C(=O)OC)[C@@H]2N(C)c3ccc(OC)cc3[C@@]23C[C@@H](C(=O)OC)N(C(=O)NC(C)(C)C)C3=N1, the Potency was 1900 nM (active).
With CCOC(=O)CNC(=O)O[C@@H]1C(=O)c2cc(OC)ccc2O[C@H]1c1cccc(OC)c1 the “activity change, negative = inhibition” value was 4.36%.
In the case of CCCCS(=O)(=O)N1CCc2nc(-c3ccccc3)c3c(c2C1)CO[C@@H](C)C3, the Potency is reported as “inactive”.
In the case of COC(=O)[C@H](Cc1ccccc1)NC(=O)O[C@@H]1C(=O)c2cc(OC)ccc2O[C@H]1c1ccc(OC)c(Br)c1, the “activity change, negative = inhibition” value is reported as 6.64%.
For CCOC(=O)CCN1C(=O)[C@@H]2[C@H]3[C@H](O)[C@H](O)CC(=NOCc4ccccc4)[C@@H]3CC[C@H]2C1=O, the “activity change, negative = inhibition” value was -4.29%.
With COC(=O)N[C@@H](CCc1ccccc1)[C@]1(C(=O)OC)CCCC1=O the “activity change, negative = inhibition” value was 2.49%.
Potency is read from the fitted curve at half-maximal effect.
